Source: ChEMBL document CHEMBL1961873, “Compounds: GSK PKIS; Assays: Nanosyn kinase panel” (2012)

Tests used:
[1] = biological target: Sphingosine kinase 1 (Homo sapiens) (UniProt Q9NYA1); details: at 1 µM;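 note: mean SPHK1 inhibition value reported from the GSK PKIS kinase panel screen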
[2] = biological target: T1, Sphingosine kinase 2 (Homo sapiens) (UniProt Q9NRA0); details: at 0.1 µM
T1 sequence (whole entry): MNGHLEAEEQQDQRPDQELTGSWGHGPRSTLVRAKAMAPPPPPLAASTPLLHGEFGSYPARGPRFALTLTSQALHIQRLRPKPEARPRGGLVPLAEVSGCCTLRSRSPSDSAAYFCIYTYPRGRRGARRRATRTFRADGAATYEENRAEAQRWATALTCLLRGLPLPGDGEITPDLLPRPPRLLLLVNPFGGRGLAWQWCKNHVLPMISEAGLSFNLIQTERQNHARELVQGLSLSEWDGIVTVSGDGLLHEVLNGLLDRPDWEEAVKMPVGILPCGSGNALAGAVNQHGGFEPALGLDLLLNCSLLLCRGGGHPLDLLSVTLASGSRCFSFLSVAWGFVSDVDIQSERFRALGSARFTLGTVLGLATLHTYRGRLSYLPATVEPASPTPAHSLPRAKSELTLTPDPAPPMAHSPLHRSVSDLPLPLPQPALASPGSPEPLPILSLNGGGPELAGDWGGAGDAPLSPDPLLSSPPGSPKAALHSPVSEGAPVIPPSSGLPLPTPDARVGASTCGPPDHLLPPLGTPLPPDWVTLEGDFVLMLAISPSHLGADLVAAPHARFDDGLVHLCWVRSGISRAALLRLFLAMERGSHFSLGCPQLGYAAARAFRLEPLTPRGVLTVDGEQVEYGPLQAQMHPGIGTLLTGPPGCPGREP

[3] = biological target: T1, Sphingosine kinase 2 (Homo sapiens); details: at 1 µM
[4] = biological target: Casein kinase II subunit alpha (Homo sapiens) (UniProt P68400); details: at 0.1 µM
Sequence of Casein kinase II subunit alpha (Homo sapiens) (P68400 whole entry, looked up): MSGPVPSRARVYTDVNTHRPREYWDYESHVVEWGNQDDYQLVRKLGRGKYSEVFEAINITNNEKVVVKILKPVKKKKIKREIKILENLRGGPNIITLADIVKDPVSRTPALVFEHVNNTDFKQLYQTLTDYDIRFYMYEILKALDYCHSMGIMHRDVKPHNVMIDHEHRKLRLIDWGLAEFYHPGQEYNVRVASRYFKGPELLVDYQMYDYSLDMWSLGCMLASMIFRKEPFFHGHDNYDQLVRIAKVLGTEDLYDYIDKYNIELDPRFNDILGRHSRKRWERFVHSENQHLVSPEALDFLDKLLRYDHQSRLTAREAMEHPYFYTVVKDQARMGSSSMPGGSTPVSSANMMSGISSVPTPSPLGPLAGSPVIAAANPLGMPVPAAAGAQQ

[5] = biological target: Casein kinase II subunit alpha (Homo sapiens) (UniProt P68400); details: at 1 µM
[6] = biological target: T2, Inhibitor of nuclear factor kappa-B kinase subunit alpha (Homo sapiens) (UniProt O15111); details: at 0.1 µM
T2 sequence (whole entry): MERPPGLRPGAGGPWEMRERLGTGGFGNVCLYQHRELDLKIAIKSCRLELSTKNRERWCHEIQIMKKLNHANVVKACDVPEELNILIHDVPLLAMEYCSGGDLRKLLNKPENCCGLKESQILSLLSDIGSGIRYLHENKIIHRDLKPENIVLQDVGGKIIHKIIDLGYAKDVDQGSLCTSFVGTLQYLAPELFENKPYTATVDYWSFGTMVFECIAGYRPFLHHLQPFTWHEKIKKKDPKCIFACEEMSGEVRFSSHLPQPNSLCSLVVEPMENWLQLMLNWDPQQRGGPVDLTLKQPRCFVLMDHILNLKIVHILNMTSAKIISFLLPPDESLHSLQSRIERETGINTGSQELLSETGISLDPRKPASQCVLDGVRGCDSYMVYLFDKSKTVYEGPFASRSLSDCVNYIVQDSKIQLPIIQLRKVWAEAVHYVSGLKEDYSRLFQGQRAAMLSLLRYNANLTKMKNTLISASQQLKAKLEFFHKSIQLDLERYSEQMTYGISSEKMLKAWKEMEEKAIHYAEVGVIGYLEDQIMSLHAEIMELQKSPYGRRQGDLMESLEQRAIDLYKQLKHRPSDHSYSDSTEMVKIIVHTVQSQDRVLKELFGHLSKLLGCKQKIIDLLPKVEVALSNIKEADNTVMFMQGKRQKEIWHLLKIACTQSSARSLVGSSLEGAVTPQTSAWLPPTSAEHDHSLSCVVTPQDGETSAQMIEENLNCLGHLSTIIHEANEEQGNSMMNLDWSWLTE

[7] = biological target: T2, Inhibitor of nuclear factor kappa-B kinase subunit alpha (Homo sapiens); details: at 1 µM
[8] = biological target: T3, Inhibitor of nuclear factor kappa-B kinase subunit beta (Homo sapiens) (UniProt O14920); details: at 0.1 µM
T3 sequence (whole entry): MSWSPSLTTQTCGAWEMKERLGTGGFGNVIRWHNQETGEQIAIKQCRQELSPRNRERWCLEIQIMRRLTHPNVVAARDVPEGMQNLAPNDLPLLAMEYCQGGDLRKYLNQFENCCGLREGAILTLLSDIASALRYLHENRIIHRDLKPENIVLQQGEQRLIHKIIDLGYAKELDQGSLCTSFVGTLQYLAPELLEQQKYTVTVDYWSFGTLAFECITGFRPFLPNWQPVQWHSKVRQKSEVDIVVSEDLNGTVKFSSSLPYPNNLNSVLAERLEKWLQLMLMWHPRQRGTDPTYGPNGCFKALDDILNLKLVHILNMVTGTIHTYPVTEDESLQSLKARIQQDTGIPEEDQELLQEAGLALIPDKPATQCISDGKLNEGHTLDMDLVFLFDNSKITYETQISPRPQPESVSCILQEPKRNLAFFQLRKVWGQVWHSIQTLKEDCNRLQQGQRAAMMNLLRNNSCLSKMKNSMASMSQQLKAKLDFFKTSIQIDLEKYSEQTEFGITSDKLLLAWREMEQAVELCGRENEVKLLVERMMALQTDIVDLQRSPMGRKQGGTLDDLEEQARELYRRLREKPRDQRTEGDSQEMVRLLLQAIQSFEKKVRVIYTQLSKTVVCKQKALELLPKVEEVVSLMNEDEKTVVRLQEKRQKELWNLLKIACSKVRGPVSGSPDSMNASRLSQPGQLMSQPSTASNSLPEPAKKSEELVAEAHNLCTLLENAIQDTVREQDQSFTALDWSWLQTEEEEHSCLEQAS

[9] = biological target: T3, Inhibitor of nuclear factor kappa-B kinase subunit beta (Homo sapiens); details: at 1 µM
[10] = biological target: T4, Inhibitor of nuclear factor kappa-B kinase subunit epsilon (Homo sapiens) (UniProt Q14164); details: at 0.1 µM
T4 sequence (whole entry): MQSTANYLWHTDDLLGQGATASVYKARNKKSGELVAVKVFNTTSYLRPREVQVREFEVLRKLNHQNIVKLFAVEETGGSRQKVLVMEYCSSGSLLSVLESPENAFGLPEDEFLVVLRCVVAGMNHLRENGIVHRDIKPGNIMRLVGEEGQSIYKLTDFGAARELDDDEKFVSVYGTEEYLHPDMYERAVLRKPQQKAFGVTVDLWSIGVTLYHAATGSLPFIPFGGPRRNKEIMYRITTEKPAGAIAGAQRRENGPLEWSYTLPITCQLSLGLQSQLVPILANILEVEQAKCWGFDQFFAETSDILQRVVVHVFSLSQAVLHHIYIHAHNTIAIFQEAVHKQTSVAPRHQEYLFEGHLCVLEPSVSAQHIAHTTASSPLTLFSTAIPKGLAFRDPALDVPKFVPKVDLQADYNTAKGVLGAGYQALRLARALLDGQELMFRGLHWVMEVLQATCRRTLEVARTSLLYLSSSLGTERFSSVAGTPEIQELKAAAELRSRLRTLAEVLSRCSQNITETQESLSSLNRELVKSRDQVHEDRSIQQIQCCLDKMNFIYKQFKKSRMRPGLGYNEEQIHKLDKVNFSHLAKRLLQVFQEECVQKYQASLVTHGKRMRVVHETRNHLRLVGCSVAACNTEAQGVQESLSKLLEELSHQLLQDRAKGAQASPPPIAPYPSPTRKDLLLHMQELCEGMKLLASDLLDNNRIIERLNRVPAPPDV

[11] = biological target: T4, Inhibitor of nuclear factor kappa-B kinase subunit epsilon (Homo sapiens); details: at 1 µM
[12] = biological target: T5, Serine/threonine-protein kinase Nek1 (Homo sapiens) (UniProt Q96PY6); details: at 0.1 µM
T5 sequence (whole entry): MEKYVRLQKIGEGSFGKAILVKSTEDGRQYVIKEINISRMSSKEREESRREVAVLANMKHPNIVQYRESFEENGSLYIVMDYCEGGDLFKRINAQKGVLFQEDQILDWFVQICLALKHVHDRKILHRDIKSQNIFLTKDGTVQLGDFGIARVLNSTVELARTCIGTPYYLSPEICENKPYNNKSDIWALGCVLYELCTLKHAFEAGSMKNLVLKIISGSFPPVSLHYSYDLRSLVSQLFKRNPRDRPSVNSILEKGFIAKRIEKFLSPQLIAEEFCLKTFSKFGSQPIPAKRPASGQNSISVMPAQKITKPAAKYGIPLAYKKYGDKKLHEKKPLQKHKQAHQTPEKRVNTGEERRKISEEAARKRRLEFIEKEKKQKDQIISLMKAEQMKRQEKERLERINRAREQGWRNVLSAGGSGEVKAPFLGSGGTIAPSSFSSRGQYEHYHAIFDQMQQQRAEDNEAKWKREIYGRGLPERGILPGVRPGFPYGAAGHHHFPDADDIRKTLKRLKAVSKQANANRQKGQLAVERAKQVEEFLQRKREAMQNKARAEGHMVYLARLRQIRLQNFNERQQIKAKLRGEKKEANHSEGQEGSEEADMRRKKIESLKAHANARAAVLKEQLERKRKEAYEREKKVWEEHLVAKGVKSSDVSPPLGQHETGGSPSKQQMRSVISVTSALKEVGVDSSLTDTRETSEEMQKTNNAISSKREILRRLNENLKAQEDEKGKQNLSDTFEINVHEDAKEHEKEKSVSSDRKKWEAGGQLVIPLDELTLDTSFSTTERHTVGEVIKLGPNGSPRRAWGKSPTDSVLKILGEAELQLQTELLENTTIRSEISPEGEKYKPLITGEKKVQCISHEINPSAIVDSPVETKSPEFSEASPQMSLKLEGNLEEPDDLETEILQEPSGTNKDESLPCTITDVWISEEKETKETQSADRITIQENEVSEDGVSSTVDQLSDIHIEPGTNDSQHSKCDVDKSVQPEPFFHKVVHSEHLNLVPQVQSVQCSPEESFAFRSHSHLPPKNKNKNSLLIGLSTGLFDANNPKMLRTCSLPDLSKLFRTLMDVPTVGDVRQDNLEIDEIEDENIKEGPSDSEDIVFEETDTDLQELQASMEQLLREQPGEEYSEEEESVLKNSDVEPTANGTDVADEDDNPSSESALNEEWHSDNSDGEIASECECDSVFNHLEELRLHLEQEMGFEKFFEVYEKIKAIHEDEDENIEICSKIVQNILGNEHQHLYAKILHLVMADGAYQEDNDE

[13] = biological target: T5, Serine/threonine-protein kinase Nek1 (Homo sapiens); details: at 1 µM
[14] = biological target: T6, Serine/threonine-protein kinase Nek2 (Homo sapiens) (UniProt P51955); details: at 0.1 µM
T6 sequence (whole entry): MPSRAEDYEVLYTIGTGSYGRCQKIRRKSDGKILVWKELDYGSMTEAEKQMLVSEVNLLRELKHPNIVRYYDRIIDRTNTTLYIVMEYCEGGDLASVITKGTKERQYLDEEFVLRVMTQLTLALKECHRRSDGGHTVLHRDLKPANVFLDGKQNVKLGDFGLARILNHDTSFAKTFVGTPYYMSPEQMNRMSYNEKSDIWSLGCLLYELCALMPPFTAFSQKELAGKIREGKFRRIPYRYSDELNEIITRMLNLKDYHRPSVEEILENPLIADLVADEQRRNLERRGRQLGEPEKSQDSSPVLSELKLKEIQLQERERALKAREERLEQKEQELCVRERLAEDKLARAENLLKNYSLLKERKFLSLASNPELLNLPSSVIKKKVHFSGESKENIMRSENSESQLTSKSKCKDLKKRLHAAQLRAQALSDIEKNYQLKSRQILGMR

[15] = biological target: T6, Serine/threonine-protein kinase Nek2 (Homo sapiens); details: at 1 µM
[16] = biological target: Serine/threonine-protein kinase Nek6 (Homo sapiens) (UniProt Q9HC98); details: at 0.1 µM
Sequence of Serine/threonine-protein kinase Nek6 (Homo sapiens) (Q9HC98 whole entry): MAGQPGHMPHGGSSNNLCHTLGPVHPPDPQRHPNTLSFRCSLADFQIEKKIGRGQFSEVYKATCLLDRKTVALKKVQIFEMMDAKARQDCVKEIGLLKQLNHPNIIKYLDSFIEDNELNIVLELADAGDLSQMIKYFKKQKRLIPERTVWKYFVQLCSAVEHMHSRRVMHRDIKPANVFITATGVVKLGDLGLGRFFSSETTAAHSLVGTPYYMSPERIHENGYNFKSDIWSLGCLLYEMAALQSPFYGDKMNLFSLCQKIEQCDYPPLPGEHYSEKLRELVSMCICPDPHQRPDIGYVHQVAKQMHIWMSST

[17] = biological target: Serine/threonine-protein kinase Nek6 (Homo sapiens) (UniProt Q9HC98); details: at 1 µM
[18] = biological target: Serine/threonine-protein kinase Nek7 (Homo sapiens) (UniProt Q8TDX7); details: at 0.1 µM
Sequence of Serine/threonine-protein kinase Nek7 (Homo sapiens) (Q8TDX7 whole entry, looked up): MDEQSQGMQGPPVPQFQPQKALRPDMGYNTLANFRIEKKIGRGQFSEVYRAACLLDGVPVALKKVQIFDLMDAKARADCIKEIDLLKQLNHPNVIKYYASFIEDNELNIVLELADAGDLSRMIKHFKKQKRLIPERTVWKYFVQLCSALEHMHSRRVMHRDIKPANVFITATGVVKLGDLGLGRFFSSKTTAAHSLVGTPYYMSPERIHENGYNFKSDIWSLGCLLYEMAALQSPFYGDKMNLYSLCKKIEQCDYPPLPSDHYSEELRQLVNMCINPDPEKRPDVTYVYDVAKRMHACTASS

[19] = biological target: Serine/threonine-protein kinase Nek7 (Homo sapiens) (UniProt Q8TDX7); details: at 1 µM
[20] = biological target: T7, Serine/threonine-protein kinase Nek9 (Homo sapiens) (UniProt Q8TD19); details: at 0.1 µM;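 note: reported value is the mean percent inhibition of NEK9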
T7 sequence (whole entry): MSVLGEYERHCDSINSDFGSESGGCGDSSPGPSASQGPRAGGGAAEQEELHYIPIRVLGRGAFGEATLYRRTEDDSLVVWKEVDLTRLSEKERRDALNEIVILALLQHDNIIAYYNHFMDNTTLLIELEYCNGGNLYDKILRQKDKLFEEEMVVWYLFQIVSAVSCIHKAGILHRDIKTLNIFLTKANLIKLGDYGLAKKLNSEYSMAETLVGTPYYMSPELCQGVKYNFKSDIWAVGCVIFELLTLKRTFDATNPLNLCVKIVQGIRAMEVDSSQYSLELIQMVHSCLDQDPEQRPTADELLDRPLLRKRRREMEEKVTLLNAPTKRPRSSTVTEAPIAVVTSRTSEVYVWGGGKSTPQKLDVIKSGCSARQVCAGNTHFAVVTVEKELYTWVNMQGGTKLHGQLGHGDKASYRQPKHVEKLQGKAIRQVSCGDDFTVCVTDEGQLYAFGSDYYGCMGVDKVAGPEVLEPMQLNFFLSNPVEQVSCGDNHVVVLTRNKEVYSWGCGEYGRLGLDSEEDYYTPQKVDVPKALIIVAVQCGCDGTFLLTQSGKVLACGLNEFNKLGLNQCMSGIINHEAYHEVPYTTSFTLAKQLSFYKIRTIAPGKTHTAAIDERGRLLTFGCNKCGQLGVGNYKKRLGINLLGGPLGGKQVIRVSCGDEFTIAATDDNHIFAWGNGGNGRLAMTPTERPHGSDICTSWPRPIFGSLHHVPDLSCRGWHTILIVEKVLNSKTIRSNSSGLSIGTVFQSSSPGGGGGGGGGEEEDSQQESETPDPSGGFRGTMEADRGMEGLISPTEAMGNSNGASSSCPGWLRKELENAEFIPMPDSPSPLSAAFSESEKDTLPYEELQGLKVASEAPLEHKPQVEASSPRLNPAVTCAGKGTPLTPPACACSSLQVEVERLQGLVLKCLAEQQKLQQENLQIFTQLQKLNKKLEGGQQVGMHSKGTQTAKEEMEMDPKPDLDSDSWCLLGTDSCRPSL

Sequence of Sphingosine kinase 1 (Homo sapiens) (Q9NYA1 whole entry): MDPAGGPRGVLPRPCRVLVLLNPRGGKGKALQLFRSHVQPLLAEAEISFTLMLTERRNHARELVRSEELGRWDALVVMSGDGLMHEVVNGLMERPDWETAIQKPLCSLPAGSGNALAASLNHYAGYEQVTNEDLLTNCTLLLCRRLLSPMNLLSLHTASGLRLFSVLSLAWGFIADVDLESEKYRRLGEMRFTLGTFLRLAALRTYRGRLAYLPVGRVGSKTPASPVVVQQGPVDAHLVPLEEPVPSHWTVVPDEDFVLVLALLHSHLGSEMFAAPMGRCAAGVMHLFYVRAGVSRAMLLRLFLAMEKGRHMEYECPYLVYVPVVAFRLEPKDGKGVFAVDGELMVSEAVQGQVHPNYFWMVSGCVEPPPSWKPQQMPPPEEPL

SMILES	inhibition [1] [%]	inhibition [2] [%]	inhibition [3] [%]	inhibition [4] [%]	inhibition [5] [%]	inhibition [6] [%]	inhibition [7] [%]	inhibition [8] [%]	inhibition [9] [%]	inhibition [10] [%]	inhibition [11] [%]	inhibition [12] [%]	inhibition [13] [%]	inhibition [14] [%]	inhibition [15] [%]	inhibition [16] [%]	inhibition [17] [%]	inhibition [18] [%]	inhibition [19] [%]	inhibition [20] [%]
CN(C)C(=O)O[C@@H]1CN[C@@H](C#Cc2cc3ncnc(Nc4ccc(OCc5cccc(F)c5)c(Cl)c4)c3s2)C1	-1.68	0	0	-1.08	-1.78	6.13	-0.14	4.79	2.73	0.34	-2.71	1.22	0.34	2	2.88	0.28	-0.53	3.24	2.3	0.42
Cc1ccc2c(-c3ccnc(Nc4ccc5c(c4)OCCO5)n3)c(-c3ccc(C(F)(F)F)cc3)nn2n1	-4.65	-0.54	1.85	9.31	1.49	0.44	0.46	-1.92	-5.04	4.65	-0.03	0.53	1.72	1.37	1.37	0.53	-0.1	-0.01	0	1.38
